Laboratory results taken from PubChem BioAssay AID1159580 (chemical genetic matrix, 2015).
Hit rate of the full screen: of about 5,500 compounds, about 2,000 (36%) were called active. About 18% were inconclusive and are not listed. Cut-off read from the data, not from the text of the source: active = normalized growth mostly below about 0.91 (no sharp cut-off); inconclusive = no clear call, values can overlap the other calls; inactive = mostly above about 0.92. The list shows a part of the results.

Experiment: chemical genetic growth profiling, strain panel (AID 1159580);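 note: tested at 20 µM; growth read once vehicle control cultures reached saturation at 30 °C; 1 = growth at the plate median or of vehicle wells; lower values mean less growth of the strain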
Conditions: S. cerevisiae deletion strains, growth OD
[1] = locus YAL040C, strain CLN3, active compounds read low
[2] = locus YCL061C, strain MRC1 (second series), active compounds read low
[3] = locus YER002W, strain NOP16, active compounds read low
[4] = locus YGR229C, strain SMI1, active compounds read low
[5] = locus YNL175C, strain NOP13, active compounds read low
[6] = locus YNL197C, strain WHI3, active compounds read low
[7] = locus YNL224C, strain SQS1, active compounds read low
[8] = locus YOR083W, strain WHI5 (second series), active compounds read low

Measured: normalized growth

CNCC(O)c1ccc(O)c(O)c1 (stereo not drawn)
inactive: [1] 1.08 | [2] 1 | locus YDR363W, strain ESC2, active compounds read low 1.01 | [3] 1 | locus YGR078C, strain PAC10, active compounds read low 1.02 | [4] 0.982 | locus YJR075W, strain HOC1, active compounds read low 1 | locus YMR263W, strain SAP30, active compounds read low 1.01 | locus YMR307W, strain GAS1, active compounds read low 1 | [5] 0.994 | [6] 0.998 | [7] 1.02 | [8] 1.02

CCOC(=O)C12CC1/C(=N\O)c1ccccc1O2 (stereo not drawn)
inactive: locus YAL013W, strain DEP1, active compounds read low 0.998 | [1] 1.05 | [2] 0.995 | [3] 1.02 | [4] 0.991 | locus YNL153C, strain GIM3, active compounds read low 1.02 | [5] 1.02 | [6] 1.02 | [7] 1 | [8] 1.02
